The list is not random: actives were taken first. Their share in the collection is about 3.2%.
NTR1 ag = NTR1 (human) agonism; P30989; 330,000 tested, 0.17% active; activation, % at 20 µM; AID 493036; NTR1-U2OS beta-arrestin-GFP spot imaging, agonist mode;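 active = activation at or above 40% of the spot to cytoplasm intensity ratio, with at least 20 cells analyzed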;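 note: 0% = DMSO without peptide and 100% = 100 nM NTR1 peptide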
Target sequence (P30989 whole entry, looked up): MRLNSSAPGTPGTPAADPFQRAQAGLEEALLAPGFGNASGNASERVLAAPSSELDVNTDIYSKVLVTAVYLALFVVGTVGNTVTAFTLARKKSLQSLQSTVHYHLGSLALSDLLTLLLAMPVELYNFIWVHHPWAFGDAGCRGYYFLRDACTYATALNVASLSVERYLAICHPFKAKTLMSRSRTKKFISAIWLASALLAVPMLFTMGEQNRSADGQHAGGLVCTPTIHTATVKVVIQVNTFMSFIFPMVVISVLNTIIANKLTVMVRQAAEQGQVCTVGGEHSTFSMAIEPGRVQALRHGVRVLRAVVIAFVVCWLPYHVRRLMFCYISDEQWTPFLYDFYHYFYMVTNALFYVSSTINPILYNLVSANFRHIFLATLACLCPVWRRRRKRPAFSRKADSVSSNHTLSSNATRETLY
AHR act = human AHR activation. P35869. AHR-responsive luciferase reporter cells, luminescence. activation, % at 5 µM. 320,000 tested, 2.5% active. AID 2796; in the data active = activation above about 47%;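 note: 0% = vehicle wells and 100% = reference agonist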
APOBEC3A inh = human APOBEC3A DNA deaminase inhibition. P31941. recombinant A3A, FAM/TAMRA ssDNA deamination fluorescence. inhibition, % at 20 µM. 330,000 tested, 0.41% active. AID 493011;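 active = at least 40% inhibition at 20 µM here, with at most 30% in a related deaminase screen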;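 note: plate controls were A3A with DMSO for no effect and wells lacking A3A enzyme for full effect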
A3G deaminase = APOBEC3G (human) deaminase inhibition; Q9HC16; recombinant A3G, ssDNA deamination FAM/TAMRA fluorescence; inhibition, % at 20 µM; 330,000 tested, 0.28% active; AID 493012;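 active = inhibition of at least 40% at 20 µM, with no more than 30% in the related APOBEC3A deaminase screen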;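 note: plate controls were DMSO wells with A3G for no effect and wells lacking A3G enzyme for full effect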
* hit, by the source's call; . = not tested or not shown.

SMILES	NTR1 ag	AHR act	APOBEC3A inh	A3G deaminase
C/C(=N\NC(=O)CSc1nc(C)[nH]c1[N+](=O)[O-])c1ccc(F)cc1	1	35	-2	-2
O=C(COC(=O)CC1CC2CCC1C2)Nc1cccc(S(=O)(=O)NC2=NCCCCC2)c1 (stereo not drawn)	2	1	5	-4
CC(=O)c1sc(N/N=C\c2c(O)ccc3ccccc23)nc1C	1	65*	-5	-1
Cc1ccc2nc(/C(C#N)=C/c3cn[nH]c3-c3ccc(F)cc3)[nH]c2c1	5	76*	3	-3
Cc1ccc(-n2nc(C)c3c2OC(N)=C(C#N)C3c2ccco2)cc1 (stereo not drawn)	-1	63*	-4	-2
COc1ccc2oc(=O)c(/C(C)=N/Nc3ccccc3)cc2c1	-1	61*	3	-6
CC(=O)N/C(=N/c1nc(C)cc(C)n1)Nc1cc(C)cc(C)c1	7	58*	1	5
COc1ccc(-c2n[nH]c(=S)n2-c2ccc(C)cc2)cc1	0	5	5	27
Cc1ccc2ncccc2c1	0	0	-1	-12
Oc1nc(Nc2ccccc2)sc1/C=C1\C=Nc2ccccc21	16	147*	0	-5
c1csc(CCNc2ncnc3sc4c(c23)CCC4)c1	6	34	0	-4
O=C(Nc1cc(S(=O)(=O)N2CCOCC2)ccc1N1CCCCC1)c1ccccc1	-2	0	-4	-8
COc1ccc(/C=N/Nc2nnc(C)n2N)cc1OC	3	7	-1	-5
CSc1ncc(Cl)c(C(=O)Nc2cccc(Cl)c2)n1	2	55*	-3	-5
O=C(NCCc1ccccc1F)c1cccc2cccnc12	-1	30	1	4
FC(F)(F)c1nc2ccccc2c2nc3ccccc3n12	2	50*	-1	-7
CN1CC(=O)N(CC(=O)Nc2cccc3ccccc23)C1=O	0	4	-3	-8
CCCc1nc2ccccc2c(=O)n1/N=C/c1c(C)[nH]n(-c2ccc(C)cc2)c1=O	0	59*	-2	-4
O=C(CC1Nc2ccccc2NC1=O)c1ccccc1 (stereo not drawn)	-2	78*	0	-3
CC(C)(C)OC(=O)CN1C(=O)S/C(=C\c2ccc(-c3cccc(C(=O)O)c3)o2)C1=O	0	1	45*	-11
Cc1nc(Cl)c(C(=O)NC(C)(C)C)c(C)c1Cl	2	1	2	8
O=C(Nc1nc(-c2ccccc2)cs1)c1cccs1	0	4	2	2
CCOc1cccc2sc(NC(=O)CC)nc12	0	29	-4	-7
O=C(CO/N=C1\CCCc2nonc21)Nc1ccc(Br)cc1	0	78*	2	-1
CCOC(=O)c1cc(NC(=O)c2ccccc2)c(=O)n2c1oc1ccccc12	1	1	4	8
SMILES	NTR1 ag	AHR act	APOBEC3A inh	A3G deaminase
O=C(N/N=C/c1cccc([N+](=O)[O-])c1)c1cnccn1	0	54*	-1	-4
Cn1c(O)c(N=NC(=O)C2COc3ccccc3O2)c2ccccc21 (stereo not drawn)	3	33	1	-2
Cc1cccc(NC(=O)c2cc(Cl)nc3ccccc23)c1	-2	62*	2	-4
CC(Sc1nnc(Nc2ccccc2)s1)C(=O)Nc1nc(-c2ccccc2)cs1 (stereo not drawn)	7	13	-3	-12
O=C(N/N=C/c1ccc(F)cc1)c1cc(-c2ccco2)nc2ccccc12	1	12	93	85
CC(=O)c1ccc(N=Nc2c(C)[nH]n(-c3ccccc3)c2=O)cc1	1	54*	-3	-8
CC1(C)O[C@@H]1COc1c2ccoc2cc2oc(=O)ccc12	2	70*	-1	-11
CC1=NN(c2nc(-c3ccc(Cl)cc3)cs2)C(=O)C1	0	7	-6	-6
Cc1ccc(NC(=O)C2CCN(S(=O)(=O)c3c(C)nn(C)c3C)CC2)c(Cl)c1	0	-1	3	-2
CCCCCCSc1cccc(-c2nc3ccc(Cl)cn3c2NCc2ccccc2)c1	3	4	0	2
COc1ccccc1-c1nnc(NC(=O)CSc2nncn2C)s1	3	19	-10	-6
Cc1c(C)n(CCc2ccccc2)c2ncnc(NCCCO)c12	0	51*	1	0
COc1ccc(CN2CCN(C(=O)c3cc(-c4cccnc4)nc4ccc(Cl)cc34)CC2)c(OC)c1OC	2	2	2	0
Cc1ncoc1C(=O)N1CCCC(N2CCN(c3cccc(C(F)(F)F)c3)CC2)C1 (stereo not drawn)	-1	55*	0	-3
O=C(N/N=C/c1ccccn1)NC12CC3CC(CC(C3)C1)C2	1	4	-1	-1
CCOC(=O)c1ccc(NC(=O)c2nn(CC)cc2Br)cc1	2	0	0	-7
CC(C)CC(=O)N1CCN(c2ccc(NC(=O)c3ccco3)cc2)CC1	0	-4	-4	-9
COc1cc(C(=O)Oc2ccccc2/C=N/NC(=O)c2ccc(Cl)cc2Cl)cc(OC)c1OC	6	59*	-9	-4
CC1(C(O)(C#CC[N+]2(C)CCCCC2)c2ccccc2)CCCC1 (stereo not drawn)	0	0	82	34
Cc1cc(C)c(C#N)c(Nc2cccc(C)c2C)n1	0	41	-3	-5
O=C(CSc1ccc(-c2ccccc2)nn1)c1ccccc1	4	22	1	-3
C/C(=N\Nc1nc(-c2ccccc2O)nc2ccccc12)c1ccccc1	9	53*	1	-16
CCCC(=O)Nc1cc(C)c2c(=O)oc3ccccc3c2n1	15	53*	1	-1
Cc1cccc(NC(=O)c2ccccc2NC(=O)c2ccccc2)n1	-1	11	2	9
Cc1cc(NC(=O)Cc2ccccc2)ccc1NC(=O)c1cccs1	0	-5	-2	4
SMILES	NTR1 ag	AHR act	APOBEC3A inh	A3G deaminase
CCOC(=O)COc1ccc2ccccc2c1/C=C/[N+](=O)[O-]	.	8	.	.
CN(C)CCOC(=O)C1(c2ccccc2)CCCC1	1	-1	1	1
NNC(=O)c1ccc(NS(=O)(=O)c2ccc(Br)cc2)cc1	0	9	-3	-8
COc1ccc(S(=O)(=O)NCCC(=O)N2CCCN(C)CC2)cc1	0	-1	-2	-2
Cc1onc(-c2ccccc2)c1C(=O)NCCc1ccc(S(N)(=O)=O)cc1	5	76*	-1	-1
Cc1noc(C)c1C(=O)Nc1nc(-c2cccs2)cs1	0	63*	0	1
Cn1cc(/C=C/c2cc[n+](C)cc2)c2cc(Cl)ccc21	.	47*	.	.
Cc1cc(NC(=O)c2cccc(Br)c2)n[nH]1	-4	73*	4	18
O=C(Nc1ccc(F)cc1F)c1csc(-c2ccncc2)n1	0	51*	2	-3
Cc1cc(C)cc(NC(=S)NC(=O)C2CC2)c1	2	58*	-4	-6

Assay outcomes as filed in PubChem.
